Results filed as inconclusive are left out. The source made the active and inactive calls. The call rests on the fitted dose curve; in most records, active means well fitted cell-killing curve with a large enough effect; inconclusive means small, poorly fitted or top-dose-only effect, or effect the other way; inactive means no such curve, though single readings can be large or run the other way.

A short description of assay [1]: Quantitative High-Throughput drug screen in 47 multiple myeloma cell lines against the NCATS MIPE library collection: INA6_PLB cell viability assay (AID 1918965; further: nearly all actives have a fitted effect of over 55% in size). To be noted: INA6 myeloma viability, CellTiter-Glo ATP luminescence, 48 h; series mostly up to 45.8 µM. Put shortly:
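CellTiter-Glo ATP luminescence gave viability after 48 h compound treatment at 37C of 500 multiple myeloma cells per well. Normalisation used DMSO-only wells as 100% and media-only wells as 0% viability; primary qHTS of approved and investigational drugs.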
Background: In ATP-based viability assays light output follows the ATP content of the culture.

Assay [2] in a line: Quantitative High-Throughput drug screen in 47 multiple myeloma cell lines against the NCATS MIPE library collection: H1112_PLB cell viability assay (AID 1918967; further: nearly all actives have a fitted effect of over 30% in size). The note with it: H1112 myeloma cells viability, ATP luminescence, 48 h; series mostly up to 45.8 µM. The procedure, abridged: (§1)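 We plated 500 myeloma cells per well, pinned in MIPE 4.0 compounds, and incubated for 48 hours at 37C. ATP was then quantified with CellTiter-Glo, with DMSO and media-only wells defining 100% and 0%.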

Assay [3] can be described thus: Quantitative High-Throughput drug screen in 47 multiple myeloma cell lines against the NCATS MIPE library collection: Karpas25_ECACC cell viability assay (AID 1918968; further: nearly all actives have a fitted effect of over 35% in size). To be noted: Karpas25 myeloma viability, CellTiter-Glo ATP, 48 h; series mostly up to 45.8 µM. The procedure, abridged: as §1
Assay [4] can be described thus: Quantitative High-Throughput drug screen in 47 multiple myeloma cell lines against the NCATS MIPE library collection: KMS27_JCRB cell viability assay (AID 1918970). Further: nearly all actives have a fitted effect of over 30% in size. The note with it: KMS27 myeloma cells, CellTiter-Glo ATP viability, 48 h; series mostly up to 45.8 µM. Put shortly:
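Viability inhibition screen, 48 h compound exposure, luminescent ATP read-out.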

Assay [5] is described as follows: Quantitative High-Throughput drug screen in 47 multiple myeloma cell lines against the NCATS MIPE library collection: KMS12PE_JCRB cell viability assay (AID 1918972). Further: nearly all actives have a fitted effect of over 30% in size. To be noted: KMS12PE myeloma viability, CellTiter-Glo ATP, 48 h; series mostly up to 45.8 µM. The text has this: (§2) PI: Beverly A. Mock Ph.D.
(§3) Laboratory of Cancer Biology and Genetics,
(§4) Center for Cancer Research, National Cancer Institute,
(§5) National Institute of Health, Bethesda, Maryland
(§6) Drug resistance and disease progression are common in multiple myeloma (MM) patients, underscoring the need for new therapeutic combinations. […] We hypothesized that effective combinations would reduce MYC expression and enhance p16 activity. […] These preclinical data identify potentially useful drug combinations for evaluation in drug-resistant MM and reveal potential mechanisms of combined drug sensitivity.
(§7) Described herein is the primary MIPE qHTS used to cherrypick compounds. Validated compounds were then further tested for potential synergistic activiy.
(§8) [1] Peat TJ, Gaikwad SM, Dubois W, Gyabaah-Kessie N, Zhang S, Gorjifard S, Phyo Z, Andres M, Hughitt VK, Simpson RM, Miller MA, Girvin AT, Taylor A, Williams D, D'Antonio N, Zhang Y, Rajagopalan A, Flietner E, Wilson K, Zhang X, Shinn P, Klumpp-Thomas C, McKnight C, Itkin Z, Chen L, Kazandijian D, Zhang J, Michalowski AM, Simmons JK, Keats J, Thomas CJ, Mock BA. Drug combinations identified by high-throughput screening promote cell cycle transition and upregulate Smad pathways in myeloma. Cancer Lett. 2023 Aug 1;568:216284. doi: 10.1016/j.canlet.2023.216284. Epub 2023 Jun 24. PMID: 37356470; PMCID: PMC10408729.
(§9) SEQUENCE No. (e.g., 1, 2, 3, etc.); […] (e.g., Cells, Incubation, Reagent, etc.); VALUE and DESCRIPTION.
(§10) 1; Cells; 5 uL; white, solid bottom 1536-well Greiner assay plate.
(§11) 2; Compounds; 23 nL; Kalypsis pin tool (Wako USA) equipped with a 1536-well pin head to transfer to the assay plates.
(§12) 3; Incubation; 48 hours; 37C incubation.
(§13) 4; Reagent;5uL; CellTiter Glo (Promega).
(§14) 5; Detector; 425V; Luminescence; Viewlux PerkinElmer.
(§15) NOTES (numbers refer to Sequence numbers above)
(§16) 1. The cell-based screening methods employed in this study were like those previously published. Briefly, the corresponding myeloma cell lines were screened in 1,536-well plates with 500 cells, 5-uL per well for inhibition of cell viability (assessed by measuring ATP levels with CellTiterGlo).
(§17) 2. NCATS MIPE 4.0 library of approved and investigational drugs were added using the Kalypsis pin tool. Wells treated with DMSO only for 100% viability and media only wells for 0% viability were used as controls.
(§18) 3. The assay plates were covered and incubated for 48 hours in a 37C, 5% CO2 incubator with controlled humidity.
(§19) 4. After 48 hours, CellTilter-GloTM luminescent substrate mix (Promega) reagent was added to the assay plate and plates we incubated for 5 min at room temperature.
(§20) 5. Signal was measured as median relative luminescence units on a ViewLux (PerkinElmer) multiplate reader.
(§21) [1] Heske CM, Davis MI, Baumgart JT, Wilson K, Gormally MV, Chen L, Zhang X, Ceribelli M, Duveau DY, Guha R, Ferrer M, Arnaldez FI, Ji J, Tran HL, Zhang Y, Mendoza A, Helman LJ, Thomas CJ. Matrix Screen Identifies Synergistic Combination of PARP Inhibitors and Nicotinamide Phosphoribosyltransferase (NAMPT) Inhibitors in Ewing Sarcoma. Clin Cancer Res. 2017 Dec 1;23(23):7301-7311. doi: 10.1158/1078-0432.CCR-17-1121. Epub 2017 Sep 12. PMID: 28899971; PMCID: PMC6636827.

Assay [6] in a line: Quantitative High-Throughput drug screen in 47 multiple myeloma cell lines against the NCATS MIPE library collection: KMS20_JCRB cell viability assay (AID 1918973). Further: nearly all actives have a fitted effect of over 45% in size. To be noted: CellTiter-Glo ATP, 48 h; series mostly up to 45.8 µM. The procedure, abridged:
as §1

Assay [7] is described as follows: Quantitative High-Throughput drug screen in 47 multiple myeloma cell lines against the NCATS MIPE library collection: KMS21BM_JCRB cell viability assay (AID 1918974). The note with it: ATP luminescence, 48 h; series mostly up to 45.8 µM.
Source text: as §2, §3, §4, §5, §6, §7, §8, §9, §10, §11, §12, §13, §14, §15, §16, §17, §18, §19, §20, §21

A short description of assay [8]: Quantitative High-Throughput drug screen in 47 multiple myeloma cell lines against the NCATS MIPE library collection: KMS26_JCRB cell viability assay (AID 1918975). Further: nearly all actives have a fitted effect of over 45% in size. To be noted: KMS26 myeloma cells viability, CellTiter-Glo ATP, 48 h; series mostly up to 45.8 µM.
Source text: as §2, §3, §4, §5, §6, §7, §8, §9, §10, §11, §12, §13, §14, §15, §16, §17, §18, §19, §20, §21

Assay [9] can be described thus: Quantitative High-Throughput drug screen in 47 multiple myeloma cell lines against the NCATS MIPE library collection: JJN3_DSMZ cell viability assay (AID 1918966; further: nearly all actives have a fitted effect of over 50% in size). The note with it: JJN3 myeloma cells viability, CellTiter-Glo ATP, 48 h; series mostly up to 45.8 µM. Put shortly: as §1
A short description of assay [10]: Quantitative High-Throughput drug screen in 47 multiple myeloma cell lines against the NCATS MIPE library collection: KMS12BM_JCRB cell viability assay (AID 1918971). Further: nearly all actives have a fitted effect of over 35% in size. The note with it: KMS12BM myeloma viability, CellTiter-Glo ATP, 48 h; series mostly up to 45.8 µM.
Source text: as §2, §3, §4, §5, §6, §7, §8, §9, §10, §11, §12, §13, §14, §15, §16, §17, §18, §19, §20, §21
Potency means the concentration at half of the fitted maximal effect.

In the case of `COc1cc(OC)c(OC)cc1C=O`, the Potency entry in assay [1], in assay [2], in assay [3], in [5], in assay [6] and in assay [7] was “inactive” throughout. For the same molecule, in assay [8], the Potency entry was “inactive”. The Potency in assay [4] is 0.0047 µM (active).
For the molecule `CN1C(=O)CCS(=O)(=O)C1c1ccc(Cl)cc1` (centres undefined), the Potency result in assay [1], in assay [9], in assay [4], in assay [10], in assay [5] and in assay [6] was “inactive” throughout. For the same molecule, in [8], the Potency result is “inactive”. In addition, in assay [2], the Potency was 16.6 µM (active).
Regarding `C[C@](O)(CS(=O)(=O)c1ccc(F)cc1)C(=O)Nc1ccc(C#N)c(C(F)(F)F)c1`, the Potency in assay [1] is 1.18 µM (active); in [9], 4.69 µM (active); in [2] it was 0.662 µM (active); in assay [3], 0.418 µM (active); in assay [10], 26.4 µM (active); in assay [6], 0.833 µM (active). For the same molecule, the Potency in assay [7] was 6.62 µM (active); in [8], 4.69 µM (active). Moreover, in assay [4], the Potency entry was “inactive”.
As for `O=P1(N(CCCl)CCCl)NCCCO1` (centres undefined), the Potency result in assay [2] is “inactive”. The Potency in [4] was 20.9 µM (active); in assay [5], 8.33 µM (active); in [7], 14.8 µM (active).
Regarding `C[C@]12CCC(=O)C=C1CC[C@@H]1[C@H]3CC[C@](C)(O)[C@@]3(C)CC[C@@H]12`, in assay [2], the Potency entry was “inactive”. The Potency is 34 µM (active) in assay [10] and 15.2 µM (active) in assay [5].
Consider `CC(NC(C)(C)C)C(=O)c1cccc(Cl)c1` (centres undefined), for which the Potency result in assay [1], in [9], in assay [4], in assay [5] and in assay [8] was “inactive” in each case. Moreover, the Potency in assay [3] is 3.72 µM (active).
Consider `CC(C)C[C@H](CN)CC(=O)O`, for which the Potency entry in assay [1], in assay [2], in assay [3], in assay [4], in assay [5] and in assay [8] was “inactive” in each case. In addition, in assay [10], the Potency was 9.35 µM (active).
In the case of `C[C@]12CC[C@@H]3c4ccc(OC(=O)N(CCCl)CCCl)cc4CC[C@H]3[C@@H]1CC[C@@H]2OP(=O)(O)O`, the Potency result in assay [9], in assay [2], in assay [3], in assay [4], in [10] and in assay [7] was “inactive” each time.
Consider `CCC1(c2ccc(N)cc2)CCC(=O)NC1=O` (centres undefined), for which the Potency result in assay [1], in assay [2], in assay [3], in assay [4], in [5] and in assay [8] was “inactive” in each case.
Take `CN1C(=O)COc2c(C(=O)NC3CN4CCC3CC4)cc(Cl)cc21` (centres undefined): the Potency result in [2], in assay [3], in assay [10], in assay [5] and in assay [8] was “inactive” throughout.
With `C[C@]12CC[C@H]3[C@@H](CC[C@@]45O[C@H]4C(O)=C(C#N)C[C@]35C)[C@H]1CC[C@H]2O`, the Potency in [9] was 18.7 µM (active). The Potency result in assay [3], in assay [10] and in assay [6] was “inactive” each time.
Consider `O=C(O)CCCc1ccc(N(CCCl)CCCl)cc1`, for which, in assay [1], the Potency was 18.7 µM (active). In addition, the Potency entry in assay [2], in assay [5] and in assay [7] was “inactive” throughout.
Consider `CC(C)c1cccc(C(C)C)c1O`, for which the Potency entry in assay [1], in assay [2], in [3] and in assay [6] was “inactive” in each case.
